Screening results (PubChem BioAssay)
RecA splice inh: inhibitors of M. tuberculosis RecA intein splicing; cell-free RecA intein splicing, fluorescence; inhibition, % (concentration not given with the values); 290,000 tested, 0.75% active; in the data active = inhibition above about 30%;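 note: 0% = vehicle wells and 100% = reference inhibitor control wells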
Target sequence (P9WHJ3 whole entry, looked up, canonical isoform): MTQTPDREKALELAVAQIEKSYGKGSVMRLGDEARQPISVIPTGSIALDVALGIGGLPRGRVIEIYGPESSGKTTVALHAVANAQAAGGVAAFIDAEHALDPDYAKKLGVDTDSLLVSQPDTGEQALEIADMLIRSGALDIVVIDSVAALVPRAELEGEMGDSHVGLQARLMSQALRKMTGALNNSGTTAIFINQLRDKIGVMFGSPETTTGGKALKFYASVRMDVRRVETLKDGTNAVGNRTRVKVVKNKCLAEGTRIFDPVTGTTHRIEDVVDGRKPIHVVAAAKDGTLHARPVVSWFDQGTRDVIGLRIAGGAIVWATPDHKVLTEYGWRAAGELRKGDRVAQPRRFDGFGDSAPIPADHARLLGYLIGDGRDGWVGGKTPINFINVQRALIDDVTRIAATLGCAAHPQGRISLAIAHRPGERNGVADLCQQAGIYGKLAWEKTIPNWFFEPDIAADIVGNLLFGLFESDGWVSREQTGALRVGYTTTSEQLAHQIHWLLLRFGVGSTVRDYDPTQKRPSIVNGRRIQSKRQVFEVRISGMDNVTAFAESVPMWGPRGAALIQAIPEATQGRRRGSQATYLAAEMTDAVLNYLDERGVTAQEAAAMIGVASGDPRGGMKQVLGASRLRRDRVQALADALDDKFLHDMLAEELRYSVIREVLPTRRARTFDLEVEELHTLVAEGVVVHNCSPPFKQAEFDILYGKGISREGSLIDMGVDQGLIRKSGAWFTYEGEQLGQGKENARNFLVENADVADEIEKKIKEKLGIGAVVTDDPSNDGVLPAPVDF
CCHF vOTU inh: blocks the CCHF virus ovarian tumor domain protease | CCHFV vOTU protease, Pep-AMC fluorescence | 370,000 tested, 0.55% active | inhibition, % at 11.5 µM | AID 651958; note: 0% = vehicle wells with enzyme and 100% = no enzyme wells
GDH-TPI inh: inhibits GDH-TPI coupling enzymes, artifact for Mtb FBA screen. GDH-TPI coupled enzyme counterscreen, NADH absorbance. 360,000 tested, 1.2% active. inhibition, % at 4.8 µM;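 note: 0% = DMSO wells and 100% = wells lacking the enzyme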
SARS 3CLpro inh: SARS-CoV 3CLpro protease inhibition; P0C6X7; recombinant SARS-CoV 3CLpro, quenched FRET peptide cleavage; inhibition, % at 6 µM; 290,000 tested, 0.14% active; AID 1706; in the data active = inhibition above about 12%
VHR inh abs: DUSP3 (human) phosphatase inhibition. 290,000 tested, 0.52% active. P51452. recombinant VHR phosphatase, pNPP absorbance. inhibition, % at 13.3 µM. AID 1654; in the data active = inhibition above about 50%
FBA Mtb inh: inhibitors of M. tuberculosis fructose-bisphosphate aldolase; AID 588726; 360,000 tested, 2.3% active; purified M. tuberculosis FBA, fluorescence read-out; P9WQA3; inhibition, % at 1 µM; in the data active = inhibition above about 27%;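 note: 0% = vehicle and 100% = reference inhibitor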
The depositor's hits bear a star; i = inactive; . = no result given; + = active, no number. Only some compounds are listed: those with a hit (about 4.7% of all), similar ones and a draw of the others. Cut-off read from the data, not from the text of the source, unless noted: active = inhibition above about 30%; inactive = the rest.

SMILES	RecA splice inh	CCHF vOTU inh	GDH-TPI inh	SARS 3CLpro inh	VHR inh abs	FBA Mtb inh
Nc1nnnn1/N=C/c1cc(Cl)ccc1O	-149	6	0	0	13	2
CN(C)c1ccc(-c2nc3ccccc3n2C)cc1	-2	-81	18	-2	2	+
O=C(NCCO)c1cccc(-c2cnc3cccnn23)c1	.	-134	14	.	.	156*
CC(C)N1CCc2c(sc(NC(=O)c3ccc4ccccc4c3)c2C(N)=O)C1	-3	-8	10	-15	18	1
O=C(Oc1c(CN2CCOCC2)cc(Cl)c2cccnc12)c1cccs1	1	-10	12	9	52*	8
O=C(Cn1c2c(c(-c3ccccc3Cl)cc1=O)CCC2)NCCCN1CCOCC1	-3	-7	31*	-3	2	15
COc1ccc(N2CC(C(=O)Nc3ccc(S(=O)(=O)Nc4nccs4)cc3)CC2=O)c(OC)c1 (stereo unspecified)	.	10	0	.	.	0
O=C(CSc1nc2ccccc2nc1N1CCOCC1)N1CCN(c2cccc(C(F)(F)F)c2)CC1	.	18	.	.	.	.
COc1ccc(S(=O)(=O)N2CCC[C@H]2C(=O)N2CCC[C@H]2C(=O)N[C@@H](C)c2ccccc2)cc1C	.	16	.	.	.	.
Cn1cc(/C=C(\NC(=O)c2ccccc2)C(=O)NCCCn2ccnc2)c2ccccc21	.	7	44*	.	.	-2
CCC(N=c1cc(-c2ccc(OC)cc2)oc2ccc(C)cc12)C(=O)O (stereo unspecified)	0	-268	31*	0	9	+
Oc1cc(O)c2c(c1)O[C@H](c1ccc(O)c(O)c1)[C@@H](O)C2	59*	1	1	.	3	6
O=C(Nc1ncc(Cc2cccc(C(F)(F)F)c2)s1)c1ccc(-c2cccc([N+](=O)[O-])c2)o1	0	-3	54*	-1	14	0
Cc1c(C)c2c(OCC(=O)Nc3ccc(CCO)cc3)cc3c(c2oc1=O)CCC(C)(C)O3	1	-94	24	-3	12	+
CNc1cncc(-c2ccc(OC)cc2)n1	.	-213	19	.	.	172*
O=C(NCc1ccccn1)c1cc2c(ccc3ccccc32)oc1=O	-272	-234	17	-2	2	172*
COc1cccc(C=C2SC(=S)NC2=O)c1	.	10	31*	.	.	-2
CCOC(=O)NNC(=O)c1[nH]c2ccc(Br)cc2c1-c1ccccc1	21	-3	1	2	55*	3
CCCOc1ccc(/C=C/c2c([N+](=O)[O-])c(=O)n(C)c(=O)n2C)cc1	4	-2	39*	-4	4	-1
O[C@H]1CN(CC2CCCCC2)[C@@H](c2ccc(Cl)cc2)C[C@@H]1n1cc(C2CC2)nn1	.	6	0	.	.	-1
Cc1ccc2nc(SCC(=O)N3CCCc4ccccc43)nc(=O)n2c1	.	-4	16	.	.	-2
CN(C)c1ccc(C(c2nnnn2C(C)(C)C)N2CCN(C(=O)c3ccco3)CC2)cc1 (stereo unspecified)	2	4	1	-3	36	2
CCOC(=O)C1CCN(C(=O)c2cc3cc4ccc(C)cc4nc3o2)CC1	0	-4	32*	-7	-4	7
Cc1ccc2cc3cc(C(=O)NCCN4CCOCC4)oc3nc2c1	-1	-74	48*	-4	13	91*
Cc1ccsc1/C=N/NC(=O)c1c[nH]c2ccccc12	0	9	45*	-4	30	7
SMILES	RecA splice inh	CCHF vOTU inh	GDH-TPI inh	SARS 3CLpro inh	VHR inh abs	FBA Mtb inh
COC(=O)c1cc2c(-c3ccccc3)cc3ccccn3c-2c1C(=O)OC	-2	7	35*	-2	-2	-4
CCNC(=O)C1(C)CCN(C(=O)c2ccc3c(c2)OCO3)C1 (stereo unspecified)	.	4	4	.	.	-2
CCC(=O)Oc1ccc2oc(=O)cc(C)c2c1	1	-5	-1	4	0	1
O=C(Cn1cnc2cc([N+](=O)[O-])ccc2c1=O)NC1CCS(=O)(=O)C1 (stereo unspecified)	-4	0	10	2	30	-1
N#Cc1cc2c(=O)n3ccccc3nc2n(-c2ccccc2Cl)c1=O	-419	-377	-3	4	6	+
N#Cc1ccc(C(=O)Nn2cnnc2)cc1	-1	-6	-1	-5	.	0
Cc1nnc(C)n1N=Cc1ccc(Cl)c([N+](=O)[O-])c1	.	1	.	.	.	.
COc1ccc2cc3cc(C(=O)N4CCCCCC4)oc3nc2c1	1	.	39*	5	13	86*
C=CCn1c(O)c(N=NC(=O)OC(C)(C)C)c2ccccc21	-3	-9	4	-3	13	0
CCOC(=O)/C=C/C(=O)OCC(=O)Nc1c(Cl)cccc1Cl	2	9	-10	2	2	-4
Cc1cc(NS(=O)(=O)c2ccc(NC(=O)CSc3nnc(-c4ccco4)n3-c3ccc(Cl)cc3)cc2)nc(C)n1	.	2	.	.	.	.
O=S1(=O)CCN2C=C(Cl)C=C(Cl)C2=N1	-1	-162	8	-1	12	140*
COc1ccc(-c2ccnc3c(C#N)cnn23)cc1	-17	-194	13	5	2	171*
CC1=C(C(=O)N(C(C)C)C(C)C)CC(CC(=O)NCc2cccc3ccccc23)C(=O)N1CCCN1CCCC1=O (stereo unspecified)	.	6	.	.	.	2
FC(F)(F)c1ccccc1Cc1c(-c2ccc(Cl)cc2)nc2c3ccccc3ccn12	.	-4	.	.	.	.
Cc1cccc(NC(=O)CSc2nnc(-c3cccnc3)n2Cc2ccco2)c1C	.	2	.	.	.	.
O=C(N/N=C/c1ccsc1)c1c[nH]c2ccccc12	-3	6	9	-3	4	2
COc1ccc2ccccc2c1-c1sc(Nc2ccccc2)n[n+]1-c1ccc(F)cc1	21	18	17	-2	28	1
Cc1ccc(NCC(=O)c2ccccc2)cc1Cl	-1	-7	2	6	-5	1
COC(=O)C1CCN(C2CN(Cc3cn(Cc4ccc(C(F)(F)F)cc4)nn3)S(=O)(=O)C2)CC1 (stereo unspecified)	.	2	.	.	.	.
O=[N+]([O-])c1ccc(CN2[C@H](COCc3ccccc3)C=CS2(=O)=O)cc1	.	8	.	.	.	.
CC(=O)c1c(C)[nH]c(C(=O)OCC(=O)Nc2nnc(-c3ccccc3)o2)c1C	.	7	6	.	.	0
O=C(Cn1nnc(N2CCCCC2)n1)NN=Cc1ccccc1O	.	2	.	.	.	.
C/C(=N\Nc1nc2ccccc2[nH]1)c1cc2ccccc2o1	8	12	33*	2	16	4
Cc1ccc(S(=O)(=O)c2cc3c(=O)n4cccc(C)c4nc3n(Cc3ccncc3)c2=N)cc1	-7	.	-1	1	-20	5
Cc1ccc(C(=O)N/N=C\c2ccc[nH]2)cn1	0	19	47*	2	2	-1
